Test results published in PubChem BioAssay (NCI).
This is part of a sample that, as a whole, favours compounds with a hit. Of some 83,000 tested, about 20% had one in any assay.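 In brief: 96-well plates, 48 h treatment, single concentration, percent growth endpoint.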 Unmarked numbers belong to inactive results. Calls of active or inactive are those of the source. The calls were made as follows: active = growth percent below 10; inactive = the rest.

test system: HL-60(TB) leukemia; assay: NCI-60 one-dose screen, 48 h (100 = growth as untreated, 0 = no growth, -100 = all killed); conditions: 10 µM unless noted

First: O=C(NCC(c1ccsc1)N1CCCCCC1)c1ccc(C(F)(F)F)cc1 (stereo unspecified)
Second: COc1cc2nc(-c3ccc(C(F)(F)F)cc3)cc(OCCN3CCCCC3)c2cc1OC
The growth of the first is higher: 97.5% for the first, 58.6% for the second.

Compared with `CN(C)CCC(CCN(C)C)(C(=O)O)c1ccccc1`, `CC(C)(C)c1ccc(CCO)cc1` is lower in growth: 101% for the first, 86.6% for the second.

Going from `CC1(C)C(O)NC(Cl)=C(C#N)C1(C#N)C#N` (stereo unspecified) to `Cc1cc(C)n(C(=O)c2nn(-c3ccc(Cl)cc3)cc2O)n1`, the growth falls from 114% to 39.8%.

First: CC(=O)Oc1cccc(S(=O)(=O)n2cc(C(=O)C(=O)Nc3ccncc3)c3ccccc32)c1
Second: COc1ccc2c(c1)c(-c1nc(-c3ccc4ccccc4c3)cs1)cn2C
The growth of the first is lower: 56.1% for the first, 85.7% for the second.

`CC(C)OCC1CO1` (stereo unspecified) and `Cc1cn(C(C=O)OC(C=O)CO)c(=O)[nH]c1=O` (stereo unspecified) are the same in growth: 103% for the first, 103% for the second.

Compared with `COc1cc(-c2nc3c(c(C)nc4c3nnn4-c3ccccc3)c(=O)o2)cc(OC)c1OC`, `COc1ccc(C(=O)N2CCN(C(=O)c3cc(OC)c(OC)c(OC)c3)CC2)cc1OCCCCOc1cc2c(cc1OC)C(=O)N1CCC[C@H]1C=N2` is higher in growth: 105% for the first, 147% for the second.

Going from `C1CCCCNCCC1` to `C=CCn1c(CN2CCN(c3cc4c(cc3F)c(=O)c(C(=O)O)cn4C3CC3)CC2)n[nH]c1=S`, the growth falls from 114% to 90.1%.

First: FC(F)(F)c1ccccc1-c1cn2c(ccc3ccccc32)n1
Second: Cc1cccc(NC(=O)CSc2nc3ccccc3[nH]2)c1
The growth of the first is lower: 48.1% for the first, 101% for the second.

First: CCCC/C(CC)=N\NS(=O)(=O)c1ccc([N+](=O)[O-])cc1
Second: N#Cc1ccc(-c2ccc(-c3cccs3)o2)cc1F
The growth of the first is higher: 92.2% for the first, 89.3% for the second.

`c1ccc2c(c1)oc1cc3sccc3nc12` was tested, and the growth was 103%.

For `CCN(CC)CCCOc1ccc2ncnc(Nc3ccc(Oc4cccc(C(F)(F)F)c4)c(Cl)c3)c2c1`, the growth was -45.2% (active).
In the case of `COc1cc(C(=O)c2cc(C)c3[nH]c4ccc(O)cc4c3c2C)cc(OC)c1OC`, the growth is reported as -13.7% (active).
For `Cc1ccc(Oc2nc3ccccc3cc2-c2nnc(Cn3c(COc4ccccc4)nc4ccccc43)o2)cc1`, the growth was -18.2% (active).
In the case of `Oc1c(I)cc(-c2nc3ccccc3s2)cc1CN(Cc1ccccn1)Cc1ccccn1`, the growth is reported as 2.06% (active).
`O=C(/C=C/C12c3ccccc3C(c3ccccc31)C1C(=O)NC(=O)C12)c1ccc(Cl)cc1Cl` (stereo unspecified) was tested, and the growth was -8.27% (active).
In the case of `COc1ccc(Nc2ncc(I)c(NCCCNC(=O)C3CCC3)n2)cc1`, the growth is reported as -37.6% (active).
For `Nc1ncnc2c1c(-c1ccc(Oc3ccccc3)cc1)nn2C[C@@H]1SSC[C@@H]1O`, the growth was -0.213% (active).
